The values below come from PubChem BioAssay (NCI).

About 83,000 compounds went through this panel and 20% of them were active in at least one assay; those are over-represented in the sample as a whole.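 Plates (96-well) were seeded with cells, treated with compound at one concentration, and incubated for 48 hours before percent growth was determined.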 Values without a mark were called inactive. The source made the active and inactive calls.

This test concerns NCI-H522 lung. The test is described as follows: NCI-60 one-dose screen, 48 h (100 = growth as untreated, 0 = no growth, -100 = all killed). Particulars: 10 µM unless noted. On the procedure:
Growth inhibition of the NCI-H522 human Non-Small Cell Lung tumor cell line is measured as a screen for anti-cancer activity. Cells are grown in 96 well plates and exposed to the test compound for 48 hours. Compounds are tested at a single concentration, which is 10^-5 M for most compounds. The reported endpoint is percent growth (GI% or GIPRCNT), where numbers from 0 - 100% represent growth inhibition, and numbers from -100% - 0 represent cell death. For example, a value of 40 represents 60% growth inhibition. A value of 0 means no net growth occurred over the course of the experiment. A value of -40 indicates 40% of cells at the beginning of the experiment died by the end of the experiment. A value of -100 means all cells are dead at the end of the experiment.
NCI-60 Human Tumor Cell Lines Screen was performed using the standard one-dose NCI protocol, which is described in more detail at https://dtp.cancer.gov/discovery_development/nci-60/default.htm.
Compounds with GIPRCNT values below 10 were considered active. Activity score was based on GIPRCNT using the following formula: […]
Score is 0 for GIPRCNT values of 100 or above, 50 for GIPRCNT values of 0, and 100 for GIPRCNT values of -100.
On to `CN(C)c1ccc2cc(-c3ccccc3F)c(N)nc2c1`, for which the growth was -1.23% (active).
`CCn1c(Sc2nnc(NC(C)=O)s2)nc2c1c(=O)n(C)c(=O)n2C`: the growth is 93.5%.
Consider `COc1ccc(-n2sc(=O)n(Cc3ccc(COC(=O)C(C)c4ccc(CC(C)C)cc4)cc3)c2=O)cc1` (stereo not given), for which the growth is -32.9% (active).
Then `CC(=O)c1ccc2c(c1)CCN2`, with 91%; and `COc1ccc2c(c1)/C(=C\c1sc(=S)[nH]c1O)C(C(=O)O)=N2`, with 87.6%; and `COC(=O)[C@]12CC[C@@H](C)[C@H](C)[C@@H]1C1=CC[C@@H]3[C@@]4(C)C(C=O)=C[C@@](C)(CO)C4=CC[C@@]3(C)[C@]1(C)CC2`, with 28.1%.
Next, `C/C(=N\NC(N)=S)c1nc2ccc(Cl)cc2[nH]1`: 34%; `CCOc1cccnc1/C=N/NC(N)=S`: 79.1%.
Next, `Oc1ccccc1-c1nc2ccccn2c1NCCN1CCOCC1`: 84%; `O=C1CSC(c2ccc(O)cc2)N1c1nnc(Cn2cnnc2)o1` (stereo not given): 99.1%.
On to `Nc1ccc2c(S(=O)(=O)O)ccc(S(=O)(=O)O)c2c1`, for which the growth was 85%.
With `Cc1ccccc1NC(=O)CN(C)C`, the growth was 82.6%.
Next, `O=C1C=CC(=Nc2cc(Br)c(O)c(Br)c2)C=C1`: -14.6% (active); `CC(C)CCC[C@@H](C)[C@H]1CCC2C3=CCn4c(=O)ccc(=O)n4C3CC[C@@]21C` (stereo not given in full): -66.1% (active); `CN(C)c1ccc(C#Cc2c(F)cccc2Cl)cc1`: 65.1%.
Next, `COc1ccc(Oc2nc(Nc3ccc(N4CCCCC4)nc3)ncc2NC(=O)c2cc(OC)cc(OC)c2)cc1`: 26.6%.
Next, `COc1cc2nc(Nc3ccc(F)cc3)nc(N)c2cc1OC`: 92%.
Turning to `Cl.Fc1c[c-]c(-c2ccccn2)c(F)c1.[Pt].c1ccc([PH+](C[PH+](c2ccccc2)c2ccccc2)c2ccccc2)cc1`, the growth was -60.1% (active).
Then `C=C(C)[C@@H]1CC[C@]2(CNCCO)CC[C@]3(C)[C@H](CC[C@@H]4[C@@]5(C)CCC(N)[C@@](C)(CO)[C@@H]5CC[C@]43C)[C@@H]12` (stereo not given in full), with -77.2% (active).
Then `NC(N)=N/N=C/c1ccc(Br)cc1`, with 40%.
Then `CCCCN(Cc1ccc(C(=O)NO)cc1)C(=O)Nc1ccc(OCCCCCCCCCn2cc(CCCCC(=O)N[C@H](C(=O)N3C[C@H](O)C[C@H]3C(=O)NCc3ccc(-c4scnc4C)cc3)C(C)(C)C)nn2)cc1`, with 19.5%; and `CN(C)CCn1cc(-c2ccc3c(Nc4ccc(CC(=O)Nc5cccc(F)c5)cc4)ncnc3c2)cn1`, with -30.5% [30 µM] (active); and `C[C@@H](C[C@H](CCOCc1cccnc1)c1ccccc1)c1cc2ccccc2o1`, with 78.2%.
In the case of `CCn1c(Sc2nnc(Nc3ccccc3)s2)nc2c1c(=O)n(C)c(=O)n2C`, the growth was 114%.
Next, `CNC(=O)NCC1OC(n2cnc3c(NC(=O)Nc4ccccc4)ncnc32)C2OC(C)(C)OC12` (stereo not given): 103%.
Next, `COc1cc(-c2ccc(N=Nc3c(O)c(C(=O)Nc4ccccc4OC)cc4ccccc34)c(OC)c2)ccc1N=Nc1c(O)c(C(=O)Nc2ccccc2OC)cc2ccccc12`: 90.4%; `COc1ccc(Cn2cnc3cc(C(=O)Nc4cccc5ccccc45)ccc32)c(OC)c1`: 3.89% [30 µM] (active).
Then `COC1(CC[C@@H](C)COC2OC(CO)C(O)C(O)C2O)O[C@H]2C[C@H]3[C@@H]4CC=C5C[C@@H](OC6OC(CO)C(OC7OC(C)C(O)C(O)C7O)C(O)C6OC6OC(C)C(O)C(O)C6O)CC[C@]5(C)[C@H]4CC[C@]3(C)[C@H]2[C@@H]1C` (stereo not given in full), with -60.9% (active); and `NC(=O)CC1(O)C=C(Br)C(=O)C(Br)=C1`, with -49.7% (active).
As to `CN(C)S(=O)(=O)n1cnc([C@@H]2[C@@H]3C(=O)OC[C@@H]3C[C@]23N=CN(Cc2ccccc2)C3=O)c1`, the growth is 102%.
Next, `Cn1nnnc1-c1ccc(N)cc1`: 84.2%; `COc1ccc(N(C)c2nc(Cl)nc3cnn(C)c23)cc1`: -27.6% (active).
Then `Nc1c(C(=O)c2ccc(Cl)s2)sc2nc3c(cc12)CCCC3`, with 83.1%.
Next, `CCCCCCCCn1cc(C2=C(c3coc4ccc(OC)cc34)C(=O)NC2=O)c2ccccc21`: 96.7%.
In the case of `CCCCNCC(=O)Nc1ccc(C(=O)OCC)cc1`, the growth was 69.1%.
Next, `Cc1nc(C)c(-c2nn3c(-c4cccc(F)c4)nnc3s2)s1`: 77.6%; `Cc1cccc(-c2cc(O)c(C(=O)N3CCOCC3)s2)c1`: 0.179% (active); `CC[C@@H](C[C@H](CCO)c1ccccc1)c1cc2ccccc2o1`: 77.5%.
Then `CN(C)c1ccc2cc(-c3ccc(Cl)c(Cl)c3)c(N)nc2c1`, with 22%; and `COc1ccc(-c2nc3sc4c(c3c(=O)[nH]2)CCCC4)c2ccccc12`, with 1.5% (active).
